Measurements published in PubChem BioAssay AID770 (SRMLSC, 2007).
Fewer than 10 of roughly 3,300 compounds were called active.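 The calls were made as follows: active = growth inhibition above 90% in viable cell count at a single dose; inactive = growth inhibition below 90%.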 Only a sample is shown.

Assay: HT29 colon tumor cell growth inhibition, primary screen, imaging, high content imaging, 24 h, CellTiter-Glo (AID 770);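 as to condensed nuclei: share of cells whose nuclear area falls below control median minus 1.5 SD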
Conditions: HT29 cell number by imaging, at 10 µM, stronger effect = higher value; for condensed nuclei: measured here: percent cells with condensed nuclei
[1] = measured here: ATP CellTiter-Glo viability

Row | Structure (SMILES) | growth inhibition | growth inhibition [1] [%] | condensed nuclei [%]
1 | COc1ccc2c(c1OC)C(=O)N1c3ccccc3SC21 (stereo not drawn) | -18.9% (inactive) | -15.6 | 2.15
2 | COC(=O)CSc1nc(C)c(C(C)=O)cc1C#N | 14.2% (inactive) | -9.13 | 4.87
3 | CCOC(=O)COc1ccc(Oc2nc(C)cc(OC)n2)nn1 | -1.19% (inactive) | 1.86 | 5.21
4 | N#CC1=C2SCC(O)(c3ccccc3)N2C(=O)CC1c1ccccc1 (stereo not drawn) | 90.7% (active) | 28.5 | 46
5 | CC(C)Sc1nc(N2CCCC2)c2c(c1C#N)CC(C)(C)OC2 | -32.3% (inactive) | -22.9 | 2.77
6 | CCCCOc1ccc(CN(C)c2ncnc(N)n2)cc1 | 56% (inactive) | 22.5 | 6.77
7 | COc1ccc(OC)c(C2/C(=C(/O)c3ccccc3)C(=O)C(=O)N2Cc2ccco2)c1 (stereo not drawn) | 11.9% (inactive) | -6.75 | 4.83
8 | Cc1cc(N2C(=O)C(=O)/C(=C(/O)c3ccccc3)C2c2cccs2)no1 (stereo not drawn) | -3.8% (inactive) | -3.1 | 2.92
9 | CCN(CC)c1ccc2cc(-c3nnc(-c4ccncc4)o3)c(=O)oc2c1 | 100% (active) | -9.78 | 2.72
10 | CN1CCN(CCCN2c3ccccc3Sc3ccc(Cl)cc32)CC1 | -25.4% (inactive) | -28.5 | 2.59
11 | CCN(CC)C(=O)COn1c(SCC(=O)N(CC)CC)nc2ccccc2c1=O | 28.8% (inactive) | -9.22 | 5.68
12 | CC1(C)CC(=O)C2=C(C1)N(Cc1ccco1)C(=O)C2(NC(=O)c1cccnc1)C(F)(F)F (stereo not drawn) | 18.6% (inactive) | -14.4 | 1.91
13 | O=C1CC(c2ccccc2)NC(=O)N1 (stereo not drawn) | -5.61% (inactive) | 1.46 | 3.08
14 | CC12CN3CC(C)(CN(C1)C3c1ccc(Cl)cc1Cl)C2O (stereo not drawn) | 15% (inactive) | 0.64 | 2.07
15 | OCCN1CCN(CCCN2c3ccccc3Sc3ccc(C(F)(F)F)cc32)CC1 | 89% (inactive) | 59.7 | 12.9
16 | CCOC(=O)NC(Nc1cc(C)on1)(C(F)(F)F)C(F)(F)F | -33.3% (inactive) | -14.8 | 4.42
17 | CCOC(=O)c1cc(CC)sc1NC(=O)C1CC1 | -8.79% (inactive) | -9.23 | 2.27
18 | O=C(O)CCc1cc(I)c(Oc2ccc(O)c(I)c2)c(I)c1 | 4.78% (inactive) | 3.12 | 4.44
19 | COc1ccc(-n2ccc(=O)c3c2CCCC3=O)cc1 | -18.6% (inactive) | 1.93 | 3.07

Row | Structure (SMILES) | growth inhibition | growth inhibition [1] [%] | condensed nuclei [%]
20 | CCCC(=O)N(Cc1cc2ccccc2[nH]c1=O)c1ccccc1OC | 0.99% (inactive) | 5.4 | 3.75
21 | CCN(CC)c1ccc(C2Nc3cccc4cccc(c34)N2)c(O)c1 | 39.6% (inactive) | 11.2 | 9.18
22 | Cc1nc2sc(C#N)c(N)c2c2c1CCCC2 | -26.7% (inactive) | -6.54 | 1.98
23 | Nc1ccc2oc(-c3ccccc3Cl)nc2c1 | 26.7% (inactive) | 5.57 | 11.4
24 | CCCCCCSC1=C(C#N)C(c2ccccc2)CC(=O)N1 (stereo not drawn) | -14.4% (inactive) | -7.19 | 3.36
25 | O=C(NCc1ccccn1)c1ccc(=O)oc1 | 3.8% (inactive) | -10.6 | 2.33
26 | CN1CCc2c(n(CC(O)CN3C(=O)c4ccccc4S3(=O)=O)c3ccccc23)C1=O (stereo not drawn) | 3.96% (inactive) | -10.2 | 8.09
27 | CC(=Nc1ccc(C)c(C)c1)C1=C(O)CCC1=O | 6.59% (inactive) | -5.94 | 3.62
28 | CSc1nncc(=O)[nH]1 | -17.8% (inactive) | 10.8 | 1.83
29 | Cc1nc2c(c(=O)n1CC1CCCO1)c1nc3ccccc3nc1n2CC(C)C (stereo not drawn) | 47.8% (inactive) | 4.29 | 7.73
30 | O=C1C(=O)N(CCCn2ccnc2)C(c2ccccn2)/C1=C(/O)c1ccccc1 (stereo not drawn) | 20.5% (inactive) | -11.5 | 3.21
31 | CCc1cc(=O)oc2c(CN3CCN(C)CC3)c(O)c(Cl)cc12 | 52.2% (inactive) | -8.76 | 4.11
32 | O=C(C1=C(O)C(=O)N(CCCN2CCOCC2)C1c1ccccn1)c1cc2ccccc2o1 (stereo not drawn) | -11.4% (inactive) | -7.9 | 2.31
33 | CCN(CC)c1ccc2cc(C(=O)Nc3ccccn3)c(=O)oc2c1 | 6.44% (inactive) | -4.18 | 2.75
34 | COc1cc(-c2nn3c(COc4ccccc4)nnc3s2)cc(OC)c1OC | 56.5% (inactive) | 9.54 | 5.76
35 | CCCCCCc1cc2cc(-c3nnc(-c4ccccc4O)o3)c(=O)oc2cc1O | 47% (inactive) | 17.7 | 6.21
36 | COC(=O)c1cc(Br)c(=O)n(Cc2cccnc2)c1 | 6.29% (inactive) | -14.1 | 1.99
37 | Cc1ccc2[nH]c3c(N4CCCCCC4)ncnc3c2c1 | 74.2% (inactive) | 38.6 | 5.98
38 | CC(NC(=O)CSc1nnc(COc2ccccc2)o1)c1ccccc1 (stereo not drawn) | 2.08% (inactive) | -10.8 | 4.42

Row | Structure (SMILES) | growth inhibition | growth inhibition [1] [%] | condensed nuclei [%]
39 | CN(CCOC(=O)c1cccc(Br)c1)C(C)(C)C | 6.82% (inactive) | 3.02 | 2.48
40 | Cc1ccc(N2C(=O)CC3(CC4C=CC3C4)C2=O)cc1 (stereo not drawn) | -2.66% (inactive) | 9.8 | 2.87
41 | CCN(CC)CCNc1nc(-c2ccco2)c2c(c1C#N)CC(C)(C)OC2 | 0.38% (inactive) | -1.61 | 4.74
42 | COc1ccc(S(=O)(=O)N2CCC(N3CCCCC3)CC2)cc1 | -21.4% (inactive) | 3.08 | 2.89
43 | CCOC(=O)c1[nH]c2cc3c(cc2c1NC(=O)CN1CCC(C)CC1)OCO3 | 37.9% (inactive) | 20 | 3.55
44 | CC1CCN(c2[nH]c(=S)c(C#N)c3c2CCCC3)CC1 | 2.28% (inactive) | -10.9 | 1.9
45 | N#Cc1c(NCCN)nc(NCc2ccccc2)c2c1CCN(Cc1ccccc1)C2 | 48.7% (inactive) | 41.2 | 7.1
46 | COC(=O)c1ccc(C2/C(=C(/O)c3ccc(OC)cc3)C(=O)C(=O)N2Cc2ccco2)cc1 (stereo not drawn) | 26.5% (inactive) | -0.21 | 4.2
47 | CCN(CC)CCNc1nc2c(c(=O)[nH]c(=O)n2C)n1CCOc1ccccc1 | -28.8% (inactive) | -0.48 | 2.26
48 | Cc1[nH]c(=O)[nH]c(=O)c1S(=O)(=O)N1CCCC1 | 7.67% (inactive) | -13.2 | 3.07
49 | COc1cccc(NC(=O)c2cc(C(=O)Nc3cccc(OC)c3)n(C)n2)c1 | -5.68% (inactive) | 22.7 | 6.71
50 | Cn1c(=O)c2c(nc(Br)n2CCSc2ncccn2)n(C)c1=O | 17.9% (inactive) | 6.9 | 1.48
51 | Cn1ncc2nc[nH]c(=O)c21 | 27.4% (inactive) | 0.04 | 2.08
52 | CC(C)c1cc(NCCCN2CCOCC2)n2c(nc3ccccc32)c1C#N | -4.17% (inactive) | -7.5 | 5.23
53 | CCC(NC(=O)Nn1cnnc1)(C(F)(F)F)C(F)(F)F | 3.51% (inactive) | -0.07 | 2.8
54 | COc1ccc(N2CCN(c3oc(COc4ccc(Cl)cc4)nc3C#N)CC2)cc1 | 22.4% (inactive) | 12.5 | 2.73
55 | COc1ccc(C2NC(=O)NC(O)(C(F)(F)F)C2C(=O)c2ccc(F)cc2)cc1 (stereo not drawn) | -33.6% (inactive) | 0.76 | 2.45
56 | O=c1[nH]cnc2cc(-c3ccccc3)sc12 | 7.95% (inactive) | 3.25 | 2.77
